# Assay outcomes as filed in PubChem.
# Sampled rows, rich in hits. Any-hit rate of the full collection: about 21%.
# CHX counter: counter-screen hit for Shiga toxin inhibitors, cycloheximide. max response, %. cell reporter, cycloheximide protein synthesis inhibition counterscreen. actives 12% (n = 300,000); in the data active means max response mostly above about 13%, no sharp cut-off; inactive means mostly below about 14%; further: read at 38.3 µM for the half of the compounds with a filed dose; 0% is about no effect
# Pf growth 48h: P. falciparum growth inhibition at 48 hours (one generation). P. falciparum luciferase growth in erythrocytes, 48 h. Potency, µM (titrated, usually from 28.7 µM), without a hit: at the top dose activity change, negative = inhibition, most hits filed as inhibitors. actives 5.9% (n = 310,000). AID 504832; further: potency means the concentration at half of the fitted maximal effect; on the % scale 0 is the no-effect control and ±100 the full control effect
#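 Parasite viability was followed by luminescence of a genomically integrated firefly luciferase. Cultures held 0.1% parasitemia at 2% hematocrit (final), incubated under 5% CO2 at 37 C.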
# SARS PLP yeast: inhibitors of SARS-CoV papain-like protease in yeast; S. cerevisiae expressing SARS-CoV PLpro, growth rescue; Potency, µM (top dose mostly 32.9 µM), for the others: top-dose activity, positive = growth rescue, usual class: activators; actives 0.19% (n = 330,000); AID 485353; calls by dose curve; further: potency means the concentration at half of the fitted maximal effect; 0% is about no effect; nearly all actives have a fitted effect of over 55% in size
# Shiga inhibitor: Shiga toxin inhibition | actives 9.2% (n = 290,000) | AID 2315 | Vero cells, Shiga toxin protein synthesis inhibition reporter | inhibition, % at 38.7 µM; in the data active means inhibition mostly above about 28%, no sharp cut-off; inactive means mostly below about 43%; further: 0% is about no effect
# Pf growth 96h: inhibits malaria parasite growth, 96 h; Potency, µM (series often up to 28.7 µM), without a hit: at the top dose activity change, negative = inhibition, usual class: inhibitors; P. falciparum luciferase reporter growth, 96 h; actives 6.9% (n = 320,000); further: potency means the concentration at half of the fitted maximal effect; on the % scale 0 is the no-effect control and ±100 the full control effect
#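 Readout is luminescence from an integrated firefly luciferase in P. falciparum. Red cells, 2% hematocrit and 0.05% parasitemia final, were cultured with compound through two parasite generations (96 hours) at 37 C, 5% CO2.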
# NS1 inh: blocks influenza NS1 protein function; Potency, µM (series often up to 46.1 µM), for inactives: top-dose activity, positive = more growth; actives 0.4% (n = 270,000); calls by dose curve; further: potency means the concentration at half of the fitted maximal effect; actives are rising curves; nearly all actives have a fitted effect of over 50% in size
#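 OD600 was taken as the measure of yeast growth restored by compound in an NS1-expressing S. cerevisiae strain. Cells had been washed out of glucose medium and diluted 1:100 into galactose -URA medium, pH 6.0.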
# An asterisk follows results filed as active; i = inactive; ? = inconclusive; · = no result shown; + = active, no number; [ ] = remark or other dose. Unless noted, the call rests on the fitted dose curve; in most records, active means well fitted inhibition curve with a large enough effect; inconclusive means small, poorly fitted or top-dose-only effect, or another doubt; inactive means no such curve, though single readings can be large or run the other way.
SMILES,CHX counter,Pf growth 48h,SARS PLP yeast,Shiga inhibitor,Pf growth 96h,NS1 inh
CC(=O)C(C)Oc1ccc2c3c(c(=O)oc2c1C)CCCC3 (stereo unspecified),12,9.3µM*,-1%,53,8.3µM*,-121%
Cc1cc(C)c(NC(=O)CSc2nnc(CNC(=O)c3ccco3)o2)c(C)c1,-3,-20%,1%,-6,9.3µM*,-1%
CCN(CC)CCCN(Cc1cc2cc(OC)c(OC)cc2[nH]c1=O)C(=O)Nc1ccccc1,25,?,2%,10,·,3%
O=C(NC1CCCC1)C(c1ccc(N2CCOCC2)cc1)N(Cc1ccccc1)C(=O)c1ccco1 (stereo unspecified),-5,15µM*,4%,-2,·,-8%
Cc1ccc(C(C)C)cc1S(=O)(=O)NC1CC(C)(C)NC(C)(C)C1,1,-12%,-1%,-1,94%,9%
Cc1oc2ccc(OS(C)(=O)=O)cc2c1C(=O)OC(C)C,12,-12%,-12%,32,?,·
Cc1ccc2c(COC(=O)CNS(=O)(=O)c3ccccc3)cc(=O)oc2c1,·,·,-6%,·,·,·
Cc1cccc2nc(CSc3nc4ccccc4o3)cn12,49*,90%,-25%,+,77%,-24%
CCOC(=O)N/N=C\C=C\c1ccc2c(c1)OCO2,35*,58%,-12%,58,?,-7%
C/C(CCc1ccc2c(c1)OCO2)=N\N=C1\NC(=O)CC(C(=O)Nc2ccc(Cl)cc2)S1 (stereo unspecified),-4,40%,-7%,-18,71%,17%
O=C(/C=C/c1c(F)cccc1Cl)N1CCOCC1,48*,86%,-3%,51*,59%,6%
COc1ccc(-c2ccc(N)[n+](CCCC(=O)O)n2)cc1,·,·,·,·,·,-7%
COc1ccccc1OCCSc1ncnc2nc[nH]c12,-2,4%,-2%,19,12µM*,2%
CCN1CCN(Cc2ccc(NC(=O)c3ccc(C)c(NC(=O)C4=NN(c5ccccc5)C(=O)C4)c3)cc2C(F)(F)F)CC1,-2,0.41µM*,-1%,-7,0.52µM*,3%
CCOc1ccc(Oc2ccc(NC(=O)[C@@H](NC(N)=O)[C@@H](C)CC)cc2)cc1,4,4%,0%,28,19%,-4%
O=C(CCCc1ccccc1)NCc1ccccc1Cl,18*,-26%,7%,·,-7%,-18%
CC(=O)N(C)c1ccc(N=Cc2c(O)ccc3ccccc23)cc1,17*,17%,-2%,25*,286%,-5%
CCCn1nnc(NC(=O)c2cccnc2Cl)n1,-4,3%,27%,-1,?,10%
COc1ccc(C(=O)NNC(=S)Nc2ccccc2)cc1,41*,146%,2%,58,i,·
Cc1ccc(S(=O)(=O)N2CCN(C(=O)CNC(=O)c3ccc(Cl)cc3)CC2)cc1,·,·,14%,·,·,·
COC(=O)C(CC(C)C)NC(=O)/C=C/c1ccccc1Cl (stereo unspecified),-3,13µM*,4%,-6,-23%,-28%
Cc1ccc(-c2cc(C(F)F)n3ncc(C(=O)N4CCN5CCCC5C4)c3n2)cc1 (stereo unspecified),-3,12µM*,14%,-9,·,2%
COc1ccc(COC(=O)c2ccc(Cl)c(S(=O)(=O)N3CC(C)OC(C)C3)c2)cc1 (stereo unspecified),·,4.7µM*,-4%,·,6.6µM*,·
CCOc1ccc(C(=O)NC(C(=O)NCc2cccnc2)C(C)C)cc1 (stereo unspecified),-4,20%,1%,-7,25%,-4%
O=C(NCCOc1ccccc1F)c1cc(F)c(F)cc1Cl,36*,247%,23%,86*,1%,22%
SMILES,CHX counter,Pf growth 48h,SARS PLP yeast,Shiga inhibitor,Pf growth 96h,NS1 inh
Cc1ccc(C(=O)NCCc2ccc(S(=O)(=O)N3CCCC3)cc2)cc1,-4,-30%,-1%,10,20%,-7%
COc1ccc(-c2nc(N)n(C(=O)c3cccs3)n2)cc1,9,8%,-8%,19,?,·
CC(C)C1=CC2=CCC3C(C)(C(=O)O)CCCC3(C)C2CC1 (stereo not drawn) (tested in a mixture with another compound),-1,?,2%,-3,?,?
CCCc1ccc2oc(C(=O)NCCc3nc(C(=O)OCC)cs3)c(C)c2c1,32*,135%,-20%,50*,15%,-78%
COc1ccc(Cn2c(SCc3cc(C)ccc3C)nc3cc(OC)c(OC)cc3c2=N)cc1,-2,1.7µM*,5%,-6,?,-30%
COc1ccc([C@H]2CC(=O)C=C(c3cc(C(F)(F)F)cc(C(F)(F)F)c3)C2)cc1,·,?,-7%,·,-88%,·
CSc1cnn(Cc2ccccc2)c(=O)c1SCc1ccccc1,13,?,-47%,24,?,-44%
Oc1[nH]c2ccccc2c1N=NC(=S)NCCc1ccccc1,12,-13%,-30%,2,0%,1%
Cc1ccc(S(=O)(=O)N2CCN(C(=O)c3ccc(S(=O)(=O)N4CCCC4)cc3)CC2)cc1,7,?,-4%,-2,7.4µM*,7%
N/C(=N\O)c1ccc(NC(=O)c2ccc(Br)o2)cc1,45*,113%,-3%,81*,-5%,1%
O=C(O)c1nn(CCSc2ccccc2F)c(=O)c2ccccc12,23*,37%,0%,52,56%,-5%
COc1cc(OC)c(OC)cc1CCC(C)NC(=O)Cc1ccccc1 (stereo unspecified),1,-27%[0.00184 µM],1%,-5,-9%,1%
COc1ccc(C(=O)/C=C/c2cn(CC(O)CN3CCOCC3)c3ccccc23)cc1 (stereo unspecified),12*,?,-5%,13,5.2µM*,0%
O=C(CCCn1c(=S)[nH]c2cc3c(cc2c1=O)OCO3)N1CCN(c2ccc(Cl)cc2)CC1,1,-30%,19%,-38,51%,?
COC(=O)CCC(=O)N1CCCC(N2CCN(c3cccc(C(F)(F)F)c3)CC2)C1 (stereo unspecified),1,-14%,1%,1,-22%,-4%
CC1CCCC(C)N1C(=O)CSc1ncccn1 (stereo unspecified),1,3%,2%,-13,6%,-7%
COc1ccc(/C=C(\C#N)C(=O)Nc2ccccn2)cc1,21*,-11%[0.00184 µM],16%,84,-11%,-1%
CC(=O)N1[C@H](C)C=C[C@]1(Cc1ccccc1)C(=O)O,-3,33%,?,-7,?,9%
O=C(O)c1ccc(-c2ccc(Cl)cc2Cl)o1,-4,·,-1%,-5,1%,-127%
CC1CCCCC12NC(=O)N(CC(=O)N1CCN(S(=O)(=O)/C=C/c3ccccc3)CC1)C2=O (stereo unspecified),·,10µM*,2%,·,?,·
CC(=O)c1csc(Nc2ccccc2Cl)n1,33*,99%,-2%,68*,186%,-31%
